The source made the active and inactive calls.

In assay [1] the test system is PRMT1 (protein arginine N-methyltransferase 1). Put plainly: small molecules binding arginine methyltransferase PRMT1 – biochemical, small-molecule microarray, 635 nm fluorescence, primary screen (AID 1088).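 Note: binding of Prmt1 protein to compounds spotted on small-molecule microarray slides.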 The settings on record: higher = more signal.
A short description of assay [2]: growth effects on S. cerevisiae YJM789 – YJM789 clinical isolate, OD600, 24 h, basal, primary screen (AID 1089).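 Note: growth of clinical yeast isolate S. cerevisiae YJM 789 seeded 1000 cells per well; test concentration not given here.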 The note with it: higher = more signal, called active from +8 up or from −8 down.
Assay [3] is described as follows: S. pombe growth modifiers, basal conditions – strain 972, OD600, 24 h, no modulator, primary screen (AID 1090).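 Note: basal condition with compound alone and no growth modifier present; test concentration not given here.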 The settings on record: S. pombe 972 growth, higher = more signal, called active from +8 up or from −8 down.
Assay [4] can be described thus: budding yeast growth modifiers under rapamycin – strain BY4716, OD600, 96 h, primary screen (AID 1091). Note: test concentration not given here. The settings on record: S. cerevisiae BY4716 + rapamycin, higher = more signal, called active from +8 up or from −8 down.
Assay [5] addresses Torsin-1A-interacting protein 2 (Homo sapiens) (UniProt Q8NFQ8). Put plainly: small molecules binding lysate-expressed LULL1 – cell lysate, human LULL1 lysate, 635/667 nm fluorescence, primary screen (AID 1092).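 Note: probe is lysate of COS7 cells overexpressing human LULL1; score merges per-feature 667 nm fluorescence with signal-to-noise.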 The note with it: small-molecule microarray, hLULL1 lysate binding, 635 nm fluorescence; higher = more signal.
Assay [6] is described as follows: optical density change of DRC41 E. coli – strain DRC41, OD650, 24 h, E. coli filamentation project, primary screen (AID 1093).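 Note: MC1000 strain lacking acrAB efflux and sulA so SOS filamentation is blocked; test concentration not given here.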 The settings on record: E. coli DRC41 growth, higher = more signal, called active from +8 up or from −8 down.
The nature of assay [7]: probe aLefty2 binding to arrayed compounds – biochemical, biotinylated probe, 635/667 nm fluorescence, primary screen (AID 1094).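 Note: score merges spot fluorescence near 667 nm with spot signal-to-noise ratio.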 The settings on record: small-molecule microarray, higher = more signal.
The test system of assay [8] is Noggin (protein binding on small-molecule microarray). Description: small molecules binding Noggin protein – biochemical, 635/667 nm fluorescence, primary screen (AID 1095).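 Note: score merges 667 nm feature fluorescence with signal to noise over triplicate slides.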 The note with it: 635 nm fluorescence, higher = more signal.
For assay [9], the target named is Neurogenic locus notch homolog protein 3 (Homo sapiens) (UniProt Q9UM47). Description: small molecules binding NOTCH3 protein – biochemical, 635/667 nm fluorescence, primary screen (AID 1096). The note with it: small-molecule microarray, 635 nm fluorescence, higher = more signal.
Neurogenic locus notch homolog protein 3 (Homo sapiens), sequence (Q9UM47 whole entry, looked up): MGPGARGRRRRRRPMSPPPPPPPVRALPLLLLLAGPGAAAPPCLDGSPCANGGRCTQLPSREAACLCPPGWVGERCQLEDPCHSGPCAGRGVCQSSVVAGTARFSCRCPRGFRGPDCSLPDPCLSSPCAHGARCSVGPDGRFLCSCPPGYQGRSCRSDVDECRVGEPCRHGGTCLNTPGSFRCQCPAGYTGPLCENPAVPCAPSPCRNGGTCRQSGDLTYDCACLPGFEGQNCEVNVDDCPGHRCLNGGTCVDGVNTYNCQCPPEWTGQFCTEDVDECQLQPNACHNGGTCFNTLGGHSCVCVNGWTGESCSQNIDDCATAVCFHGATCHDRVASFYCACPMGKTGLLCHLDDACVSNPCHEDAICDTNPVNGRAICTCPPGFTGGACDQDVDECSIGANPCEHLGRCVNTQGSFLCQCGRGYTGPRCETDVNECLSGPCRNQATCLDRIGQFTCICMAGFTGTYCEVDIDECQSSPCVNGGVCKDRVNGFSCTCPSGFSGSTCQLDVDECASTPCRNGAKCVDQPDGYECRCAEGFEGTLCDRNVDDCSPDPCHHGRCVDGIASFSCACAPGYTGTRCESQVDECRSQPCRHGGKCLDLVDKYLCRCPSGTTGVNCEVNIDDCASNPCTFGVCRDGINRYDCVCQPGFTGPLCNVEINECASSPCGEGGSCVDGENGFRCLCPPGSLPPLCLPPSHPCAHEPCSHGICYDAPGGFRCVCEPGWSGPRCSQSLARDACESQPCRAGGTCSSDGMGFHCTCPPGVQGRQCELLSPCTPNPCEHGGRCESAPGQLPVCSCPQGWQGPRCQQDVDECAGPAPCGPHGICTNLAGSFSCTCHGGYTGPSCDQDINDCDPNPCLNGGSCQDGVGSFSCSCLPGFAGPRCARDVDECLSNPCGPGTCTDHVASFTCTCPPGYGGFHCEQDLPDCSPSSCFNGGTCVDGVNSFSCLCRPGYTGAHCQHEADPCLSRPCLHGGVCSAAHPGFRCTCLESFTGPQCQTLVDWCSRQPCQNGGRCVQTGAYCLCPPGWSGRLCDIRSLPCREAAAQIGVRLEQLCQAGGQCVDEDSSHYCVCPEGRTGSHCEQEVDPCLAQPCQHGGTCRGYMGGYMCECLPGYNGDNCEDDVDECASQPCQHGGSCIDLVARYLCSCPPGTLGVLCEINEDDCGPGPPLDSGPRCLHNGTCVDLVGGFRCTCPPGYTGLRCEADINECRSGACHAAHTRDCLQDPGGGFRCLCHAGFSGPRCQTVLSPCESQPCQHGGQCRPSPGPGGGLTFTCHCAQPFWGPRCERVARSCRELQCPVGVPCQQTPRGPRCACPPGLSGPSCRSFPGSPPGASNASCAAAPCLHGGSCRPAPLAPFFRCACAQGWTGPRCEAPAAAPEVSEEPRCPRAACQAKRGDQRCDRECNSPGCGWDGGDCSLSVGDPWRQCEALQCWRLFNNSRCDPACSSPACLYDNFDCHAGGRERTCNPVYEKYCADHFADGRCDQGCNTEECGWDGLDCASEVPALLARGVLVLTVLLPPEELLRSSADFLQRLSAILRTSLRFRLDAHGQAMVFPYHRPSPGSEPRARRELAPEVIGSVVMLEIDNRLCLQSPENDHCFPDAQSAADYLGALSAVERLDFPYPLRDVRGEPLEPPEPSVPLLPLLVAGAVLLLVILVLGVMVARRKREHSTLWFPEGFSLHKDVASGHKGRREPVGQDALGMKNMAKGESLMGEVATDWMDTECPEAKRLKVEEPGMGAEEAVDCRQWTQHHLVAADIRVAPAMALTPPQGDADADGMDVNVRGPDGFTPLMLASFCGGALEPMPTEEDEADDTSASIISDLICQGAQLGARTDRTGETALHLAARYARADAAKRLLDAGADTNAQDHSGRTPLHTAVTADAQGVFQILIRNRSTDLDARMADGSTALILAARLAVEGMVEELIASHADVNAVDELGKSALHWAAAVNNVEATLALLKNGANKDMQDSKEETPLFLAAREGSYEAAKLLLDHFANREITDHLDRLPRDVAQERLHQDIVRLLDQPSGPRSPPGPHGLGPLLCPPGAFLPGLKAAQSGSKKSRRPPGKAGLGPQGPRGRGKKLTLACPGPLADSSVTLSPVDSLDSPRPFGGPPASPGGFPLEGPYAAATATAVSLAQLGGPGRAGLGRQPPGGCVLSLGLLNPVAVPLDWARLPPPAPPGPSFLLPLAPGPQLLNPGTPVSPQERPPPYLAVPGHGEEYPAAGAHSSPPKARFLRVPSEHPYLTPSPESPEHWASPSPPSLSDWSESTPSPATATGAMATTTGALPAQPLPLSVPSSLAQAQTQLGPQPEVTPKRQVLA
Assay [10] can be described thus: probe aEGFR binding to arrayed compounds – biochemical, biotinylated probe, 635/667 nm fluorescence, primary screen (AID 1097).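 Note: probe is a biotinylated anti-EGFR antibody binding compounds printed on slides; score combines fluorescence near 667 nm and signal to noise of each spot.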 The note with it: small-molecule microarray, higher = more signal.
The subject of assay [11] is Plasmodium falciparum Sir2 (PF13_0152, Sir2A). Description: Plasmodium falciparum Sir2A binding compounds – biochemical, small-molecule microarray, 635 nm fluorescence, primary screen (AID 1098).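 Note: score merges spot fluorescence intensity with its signal-to-noise ratio.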 The note with it: fluorescence 635 nm, higher = more signal.
The nature of assay [12]: probe aDKK1 binding to arrayed compounds – biochemical, biotinylated probe, 635/667 nm fluorescence, primary screen (AID 1099).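 Note: score merges 667nm spot fluorescence with signal to noise across triplicate slides; reference of the scale not given here.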 The note with it: small-molecule microarray, higher = more signal.
Assay [13] can be described thus: probe aCHRDL2 binding to arrayed compounds – biochemical, biotinylated probe, 635/667 nm fluorescence, primary screen (AID 1100). The note with it: small-molecule microarray, higher = more signal.
Assay [14] can be described thus: change in splice reporter luminescence, either direction, cell-based, HEK293, spliceosome inhibition project, primary screen (AID 1101).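 Note: HEK293 cells carrying a splicing-competent luciferase reporter gene; test concentration not given here.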 The note with it: HEK293 splicing luciferase reporter, 24 h, higher = more signal, called active from +8 up or from −8 down.
Assay [15] deals with Fibroblast growth factor 10 (Homo sapiens) (UniProt O15520). Description: compounds binding fibroblast growth factor 10 – biochemical, small-molecule microarray, 635 nm fluorescence, primary screen (AID 1102). The note with it: FGF10 binding, fluorescence 635 nm, higher = more signal.
Fibroblast growth factor 10 (Homo sapiens), sequence (O15520 whole entry, looked up): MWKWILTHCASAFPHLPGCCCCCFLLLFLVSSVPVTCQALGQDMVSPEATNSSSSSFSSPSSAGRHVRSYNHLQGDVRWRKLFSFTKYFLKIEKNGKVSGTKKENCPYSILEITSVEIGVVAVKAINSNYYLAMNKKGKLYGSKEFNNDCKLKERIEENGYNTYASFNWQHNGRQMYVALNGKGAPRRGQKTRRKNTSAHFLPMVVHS
Assay [16] relates to glycogen synthase kinase-3 (GSK3A per assay name; protocol says GSK3B). Put plainly: compounds binding glycogen synthase kinase-3 – biochemical, small-molecule microarray, 635 nm fluorescence, GSK3A, primary screen (AID 1103). Note: the record names both GSK3A and GSK3B. The settings on record: fluorescence 635 nm, higher = more signal.
The target of assay [17] is Epidermal growth factor receptor (Homo sapiens) (UniProt P00533). Description: compounds binding epidermal growth factor receptor – biochemical, small-molecule microarray, 635 nm fluorescence, primary screen (AID 1104).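 Note: score merges 667 nm emission intensity with spot signal to noise over triplicate slides.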 The note with it: EGFR binding, higher = more signal.
Epidermal growth factor receptor (Homo sapiens), sequence (P00533 whole entry, looked up): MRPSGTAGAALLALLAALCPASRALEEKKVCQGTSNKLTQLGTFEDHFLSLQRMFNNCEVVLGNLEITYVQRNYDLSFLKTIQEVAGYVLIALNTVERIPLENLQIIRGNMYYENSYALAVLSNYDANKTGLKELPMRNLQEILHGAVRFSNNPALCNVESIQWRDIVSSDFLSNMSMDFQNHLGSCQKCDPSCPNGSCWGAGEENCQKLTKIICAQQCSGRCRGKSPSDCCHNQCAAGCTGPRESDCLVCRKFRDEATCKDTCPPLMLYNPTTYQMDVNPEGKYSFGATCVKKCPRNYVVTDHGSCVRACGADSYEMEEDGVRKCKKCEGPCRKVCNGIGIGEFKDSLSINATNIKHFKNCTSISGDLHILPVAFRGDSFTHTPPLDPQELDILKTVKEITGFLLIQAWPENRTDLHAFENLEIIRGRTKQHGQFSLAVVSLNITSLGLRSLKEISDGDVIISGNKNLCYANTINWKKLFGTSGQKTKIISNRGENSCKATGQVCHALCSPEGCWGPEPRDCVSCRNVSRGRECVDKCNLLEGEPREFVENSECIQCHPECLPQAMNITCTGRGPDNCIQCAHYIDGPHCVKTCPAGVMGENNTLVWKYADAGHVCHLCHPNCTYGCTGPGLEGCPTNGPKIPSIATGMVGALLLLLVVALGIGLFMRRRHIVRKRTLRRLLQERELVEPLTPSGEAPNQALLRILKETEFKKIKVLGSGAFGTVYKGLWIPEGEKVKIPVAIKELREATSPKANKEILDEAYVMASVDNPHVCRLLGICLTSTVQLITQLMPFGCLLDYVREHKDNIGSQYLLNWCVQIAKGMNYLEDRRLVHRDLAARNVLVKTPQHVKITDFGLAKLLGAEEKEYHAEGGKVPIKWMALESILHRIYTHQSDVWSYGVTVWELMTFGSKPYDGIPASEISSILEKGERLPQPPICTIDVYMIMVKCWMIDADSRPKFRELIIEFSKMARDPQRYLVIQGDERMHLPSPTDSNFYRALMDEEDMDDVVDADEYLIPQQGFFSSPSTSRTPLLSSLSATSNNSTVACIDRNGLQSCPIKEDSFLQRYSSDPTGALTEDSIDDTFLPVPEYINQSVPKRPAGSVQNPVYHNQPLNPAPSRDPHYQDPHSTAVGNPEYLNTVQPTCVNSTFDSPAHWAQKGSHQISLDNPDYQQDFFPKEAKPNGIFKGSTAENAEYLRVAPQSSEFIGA
The target in assay [18] is Follistatin-related protein 3 (Homo sapiens) (UniProt O95633). Put plainly: compounds binding follistatin-related protein 3 – biochemical, small-molecule microarray, 635 nm fluorescence, primary screen (AID 1105).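 Note: score merges emission near 667 nm and signal to noise per printed spot across three slides.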 The note with it: FSTL3 binding, higher = more signal.
Follistatin-related protein 3 (Homo sapiens), sequence (O95633 whole entry, looked up): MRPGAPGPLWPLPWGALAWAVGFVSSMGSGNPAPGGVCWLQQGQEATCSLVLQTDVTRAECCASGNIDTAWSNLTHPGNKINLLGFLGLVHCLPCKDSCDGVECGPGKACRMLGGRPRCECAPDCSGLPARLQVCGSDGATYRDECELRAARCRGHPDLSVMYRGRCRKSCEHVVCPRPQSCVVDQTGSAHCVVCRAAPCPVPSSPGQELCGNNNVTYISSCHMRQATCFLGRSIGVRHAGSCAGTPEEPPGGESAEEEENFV
In assay [19] the target is Dickkopf-related protein 1 (Homo sapiens) (UniProt O94907). Put plainly: small molecules binding DKK1 protein – biochemical, small-molecule microarray, 635 nm fluorescence scan, primary screen (AID 1106).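 Note: score merges emission near 667 nm with signal to noise over three replicate slides.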 The settings on record: higher = more signal.
Dickkopf-related protein 1 (Homo sapiens), sequence (O94907 whole entry, looked up): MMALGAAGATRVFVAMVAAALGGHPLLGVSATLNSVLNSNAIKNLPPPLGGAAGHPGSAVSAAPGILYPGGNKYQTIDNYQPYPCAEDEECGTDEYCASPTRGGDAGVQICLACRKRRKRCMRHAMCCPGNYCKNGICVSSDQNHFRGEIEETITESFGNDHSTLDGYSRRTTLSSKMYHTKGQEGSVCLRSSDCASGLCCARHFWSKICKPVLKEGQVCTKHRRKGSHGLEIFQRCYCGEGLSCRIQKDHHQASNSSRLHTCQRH
The subject of assay [20] is Inhibin beta A chain (activin A). Put plainly: small molecules binding activin A – biochemical, small-molecule microarray, 635 nm fluorescence scan, primary screen (AID 1107).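 Note: mouse activin A protein probed at 4.33 µg/mL on printed slides; score merges bound-protein fluorescence near 667 nm with spot signal-to-noise.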 The settings on record: INHBA, higher = more signal.

Torsin-1A-interacting protein 2 (Homo sapiens), sequence (Q8NFQ8 whole entry, looked up): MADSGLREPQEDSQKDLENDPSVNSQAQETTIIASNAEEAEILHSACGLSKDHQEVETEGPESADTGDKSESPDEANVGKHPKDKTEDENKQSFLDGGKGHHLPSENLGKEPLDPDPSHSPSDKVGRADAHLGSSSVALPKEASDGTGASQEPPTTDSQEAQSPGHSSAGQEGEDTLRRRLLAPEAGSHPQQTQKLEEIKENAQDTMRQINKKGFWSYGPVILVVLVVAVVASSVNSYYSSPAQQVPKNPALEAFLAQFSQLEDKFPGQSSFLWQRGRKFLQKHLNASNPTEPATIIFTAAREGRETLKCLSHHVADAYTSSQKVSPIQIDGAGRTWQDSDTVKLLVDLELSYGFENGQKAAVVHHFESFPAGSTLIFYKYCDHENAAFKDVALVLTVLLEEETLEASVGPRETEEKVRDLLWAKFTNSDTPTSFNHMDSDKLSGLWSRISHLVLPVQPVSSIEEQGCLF

On to `C#CCCCON=C1C[C@@H](O)[C@@H](O)[C@@H]2[C@@H]3C(=O)N(c4ccc(F)cc4F)C(=O)[C@@H]3CC[C@H]12`, for which the composite z-score was 1.43 in [1]; 2.13 in [5]; -0.226 in assay [7]; 0.844 in assay [8]; 0.793 in assay [9]; -0.0187 in assay [10]. Further, the composite z-score was 0.87 in [11]; -0.177 in assay [12]; -0.86 in [13]; 0.947 in assay [15]; 0.678 in assay [16]; 0.403 in [17]. The figures for the composite z-score in assay [18], in assay [19] and in assay [20] were 0.432, 0.978 and -0.185, respectively. Besides, the z-score was -0.989 (inactive) in assay [2]; -1.41 (inactive) in assay [3]; -1.5 (inactive) in assay [4]; 0.534 (inactive) in assay [6]; -1.35 (inactive) in assay [14].
Take `CC(C)CON=C1C[C@@H](O)[C@@H](O)[C@@H]2[C@@H]3C(=O)N(Cc4ccc5c(c4)OCO5)C(=O)[C@@H]3CC[C@H]12`: the composite z-score is 1.31 in [1]; 2.33 in assay [5]; -0.2 in assay [7]; 1.38 in assay [8]; 0.846 in assay [9]; -0.0697 in assay [10]. Moreover, the composite z-score was 0.191 in assay [11]; -0.222 in assay [12]; -0.608 in assay [13]; 1.14 in assay [15]; 0.589 in [16]; 0.216 in [17]. Further, the composite z-score in assay [18] is 0.671; in [19], 0.178; in assay [20], -0.374. Besides, the z-score in assay [2] is 0.306 (inactive); in assay [3], 0.754 (inactive); in assay [4], 0.329 (inactive); in assay [6], 0.396 (inactive); in [14], 0.31 (inactive).
With `COc1cccc([C@@H]2Oc3ccc(OC)cc3C(=O)[C@H]2O)c1`, the composite z-score is 0.597 in assay [1]; 0.704 in [5]; -0.173 in [7]; 0.052 in [8]; 0.415 in [9]; -0.0697 in [10]. The composite z-score in assay [11] is -0.117; in assay [12], -0.172; in [13] it was -0.705; in assay [15] it was 0.606; in assay [16] it was 0.184; in assay [17] it was 0.469. Further, the values for the composite z-score in assay [18], in assay [19] and in [20] were 0.525, 0.527 and 0.0204, respectively. In addition, the z-score in [2] is -2.23 (inactive); in [3] it was -4.98 (inactive); in assay [4] it was -2.1 (inactive); in assay [6] it was 0.349 (inactive); in assay [14], -2.47 (inactive).
Turning to `CCCNC(=O)OC[C@H]1O[C@H](CCON=C(C)C)C=C[C@@H]1Oc1ccc(OC)cc1`, the composite z-score in assay [1] is 0.612; in assay [5] it was 0.876; in assay [7], 0.0472; in assay [8] it was 0.422; in assay [9], -0.216; in assay [10], -0.0581. The composite z-score in [11] was 0.415; in assay [12], 0.325; in assay [13] it was 0.707; in assay [15] it was 0.325; in assay [16], -0.515; in assay [17], -0.0864. For the same compound, the composite z-score in assay [18] is -0.125; in assay [19], -0.288; in assay [20], 1.23. For the same compound, the z-score was -0.578 (inactive) in [2]; -5.54 (inactive) in [3]; 0.0158 (inactive) in [4]; 0.964 (inactive) in [6]; -0.0557 (inactive) in assay [14].
For the compound `CCOC(=O)[C@H](Cc1ccccc1)NC(=O)CCC1CC(OC(=O)NCc2cccc3ccccc23)CC2(CCCC(COC(=O)NCC(c3ccccc3)c3ccccc3)O2)O1` (stereo not given in full), the composite z-score in assay [1] was 1.5; in [5] it was 1.17; in assay [7], -0.147; in assay [8], 0.504; in assay [9], 0.851; in assay [10] it was 0.0117. The composite z-score in [11] was 0.812; in [12], 0.127; in assay [13], -0.464; in [15] it was 0.684; in [16] it was 0.588; in [17], 0.356. Also, the composite z-score worked out at 0.501 in assay [18], 0.37 in assay [19] and 0.0413 in assay [20]. In addition, the z-score in assay [2] is -0.803 (inactive); in assay [3], -0.463 (inactive); in assay [4] it was -1.07 (inactive); in [6] it was -1.09 (inactive); in assay [14], -1.21 (inactive).

(Values after PubChem BioAssay.)
